Screens from PubChem BioAssay.
Compounds with a hit are over-represented: about 9.4% of the library has one in this group of screens.
Pf growth 48h – Primary qHTS for delayed death inhibitors of the malarial parasite plastid, 48 hour incubation; Potency, µM (titrated, usually from 28.7 µM), inactives show at the highest dose activity change, negative = inhibition, actives largely listed as inhibitors; P. falciparum luciferase growth in erythrocytes, 48 h; 310,000 compounds, 5.9% hits; further: on the % scale 0 is the no-effect control and ±100 the full control effect
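Read-out is firefly luciferase luminescence from an integrated reporter in P. falciparum, so falling signal marks reduced parasite growth. Infected erythrocytes were at 2% hematocrit and 0.1% parasitemia (final) in Albumax-supplemented RPMI 1640.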
AMA1-RON2 inh – qHTS for Inhibitors of AMA1-RON; Towards Development of Antimalarial Drug Lead: Primary Screen; Plasmodium falciparum AMA1 (3D7) - RON2 peptide interaction; AID 720542, 2013; 360,000 compounds, 0.2% hits; Potency, µM (doses to about 58.2 µM), for inactives: at the top dose activity change, negative = inhibition, most hits filed as inhibitors; AlphaScreen AMA1-biotinylated RON2 peptide binding;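 further: 0% = vehicle wells and -100% = peptide control; nearly all actives have a fitted effect of over 45% in size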
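AMA1 (3D7) with his tag at 25 nM final met compounds first, then biotinylated RON2 peptide at 25 nM; detection used donor plus acceptor beads, 10 µg/mL apiece, read by AlphaScreen after 30 min at room temperature.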
SARS PLP yeast – qHTS of Yeast-based Assay for SARS-CoV PLP; S. cerevisiae expressing SARS-CoV PLpro, growth rescue; 330,000 compounds, 0.19% hits; Potency, µM (series often up to 32.9 µM), for inactives: at the highest dose activity, positive = growth rescue, usual class: activators; AID 485353, 2010; calls by dose curve; further: 0% is about no effect; nearly all actives have a fitted effect of over 55% in size
Pf growth 96h – Primary qHTS for delayed death inhibitors of the malarial parasite plastid, 96 hour incubation. P. falciparum luciferase reporter growth, 96 h. Potency, µM (titrated, usually from 28.7 µM), without a hit: top-dose activity change, negative = inhibition, hits mostly inhibitors. 320,000 compounds, 6.9% hits; further: on the % scale 0 is the no-effect control and ±100 the full control effect
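Luminescence readout: decreased luciferase signal marks inhibited growth of reporter-expressing P. falciparum in infected red cells (2% hematocrit, 0.05% parasitemia final), exposed to compound two generations (96 h, 37 C, 5% CO2).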
Active calls of the source: *; i = inactive; ? = inconclusive; · = no result given; [ ] = remark or other dose. Unless noted, the call rests on the fitted dose curve; in most records, active means well fitted curve in the direction sought with a large enough effect; inconclusive means small, poorly fitted or top-dose-only effect, or another doubt; inactive means no such curve, though single readings can be large; an effect the other way counts as inactive or inconclusive. Potency means the concentration at half of the fitted maximal effect.

SMILES	Pf growth 48h	AMA1-RON2 inh	SARS PLP yeast	Pf growth 96h
CN1C[C@@H]2C(c3ccc(C(F)(F)F)cc3)C3(c4ccc(C#N)cc4)CC2(C3)[C@H]1c1ccccc1 (some centres not stated)	12µM*	-4%	-3%	12µM*
CCOC(=O)c1c(NC(=O)c2ccc(S(=O)(=O)N3CCOCC3)cc2)sc2c1CCN(C(C)C)C2	?	4%	-4%	4%
COc1ccccc1N1CCN(C(=O)c2c(-c3c(F)cccc3Cl)noc2C)CC1	?	0%	4%	12µM*
CCn1c(O)c(N=NC(=O)CNc2cccc(C)c2)c2ccccc21	-21%	?	-2%	-1%
CC(C)c1ccccc1OCC(=O)N1CCCCCCC1	21%	17%	-5%	4.1µM*
CCC(NC(=O)CCl)c1ccc(C)cc1 (configuration not stated)	5.9µM*	12%	0%	1.3µM*
O=C(O)CCNC(=O)COc1ccc2c3c(c(=O)oc2c1)CCCC3	34%	-7%	-1%	?
CCOc1ccc(C(=O)Nc2ccccc2NC(C)=O)cc1OCC	3%	-1%	0%	16%
CCN1C(=O)/C(=C/c2cccs2)N(C)C1=S	·	-19%	11%	1.7µM*
Cc1ccsc1CNCc1cc(Cl)ccc1O	1.7µM*	23%	3%	2.9µM*
Cc1ccc2nc(-c3cccc(-c4cccc(Cl)c4)c3)c(NCc3ccccc3)n2c1	7.4µM*	-4%	1%	10µM*
O=C(CC(=O)Nc1ccccc1C(F)(F)F)Nc1ccccc1C(F)(F)F	1%	11%	-2%	33%
O=C(N/N=C/c1ccncc1)c1ccccc1OCc1ccc(Br)cc1	-62%	-1%	-32%	1.9µM*
CCOc1ccc(NC(=O)COc2coc(CN3CCc4ccccc4C3)cc2=O)cc1	?	4%	7%	-22%
COc1ccc(CN(C(=O)c2oc3cc(C)c(C)cc3c2C)C2CCS(=O)(=O)C2)cc1OC (configuration not stated)	?	-4%	-2%	2.9µM*
Cc1ccc(S(=O)(=O)N2CCC(C(=O)C3C(=O)CC(C)(C)CC3=O)CC2)cc1	10%	3%	4%	-5%
COc1ccc(NC(=O)CN(C)C(=O)c2cn(-c3ccccc3)nc2-c2ccc(Cl)cc2)cc1	10µM*	-20%	-10%	?
CC(=O)c1cccc(NC(=O)Nc2cc3sccc3n2C)c1	?	·	-5%	?
O=C1CCCc2nn(-c3ccccc3)c(-c3ccncc3)c21	-21%	3%	9%	?
Cc1cc(Nc2ccc(Cl)cc2)nc(N)n1	?	2%	1%	2.6µM*
O=C(CN1CCN(S(=O)(=O)c2ccc(F)cc2)CC1)NCC1(N2CCOCC2)CCCCC1	?	17%	1%	-15%
CCOCCCn1cnc2c([nH]c3cc(OC)ccc32)c1=O	-5%	-6%	0%	-6%
CCOC(=O)c1c(C)n(-c2ccc(OC)cc2)c2ccc(O)c(CN(C)C)c12	?	-5%	-3%	7.4µM*
COc1ccc(CN(C(=O)CSc2nnc(-c3c[nH]c4ccccc34)o2)c2ccc(F)cc2)cc1OC	4.1µM*	-22%	10%	?
COc1ccc(OCc2nnc(SCC(=O)N3CCCCC3)o2)cc1	4%	1%	1%	12µM*
SMILES	Pf growth 48h	AMA1-RON2 inh	SARS PLP yeast	Pf growth 96h
Cc1cc(C)n2c(Nc3ccc4c(c3)OCCO4)c(C3CC3)nc2n1	·	-12%	·	·
COc1ccc(C(C(=O)NC2CCCCC2)N(C(=O)Cc2c[nH]c3ccccc23)c2ccccc2C)cc1OC (configuration not stated)	?	-13%[2.32 µM]	0%	13µM*
COc1ccc(-c2cc3nc(-c4ccccc4)cc(N4CCCC(O)C4)n3n2)cc1 (configuration not stated)	8.3µM*	56%	0%	-8%
O=C(Cn1cnc(S(=O)(=O)N2CCCCC2)c1)N1CCN(c2ccc([N+](=O)[O-])cc2)CC1	?	-11%	-3%	?
CC(C(=O)N1c2ccccc2CC1C)N1CCN(S(=O)(=O)c2ccccc2F)CC1 (configuration not stated)	13µM*	?	-3%	?
CC1CC(C)CN(S(=O)(=O)c2ccc(NC(=O)CN3CCCCCC3)cc2)C1 (configuration not stated)	7.4µM*	-4%	2%	?
CCOC(=O)c1sc(N)c(C#N)c1CSc1nnc(C2CC2)n1N	-18%	35%	1%	·
